Structures are written as SMILES. A structure can be active in one record and inactive in another. The source made the active and inactive calls. The calls were made as follows: active = hit-call score of the fitted dose curve at least 0.9, where 1 is the maximum; inactive = score below 0.9.

Chain of Bile acid receptor (Homo sapiens) (Q96RI1 whole entry, looked up, the tested form may be a part): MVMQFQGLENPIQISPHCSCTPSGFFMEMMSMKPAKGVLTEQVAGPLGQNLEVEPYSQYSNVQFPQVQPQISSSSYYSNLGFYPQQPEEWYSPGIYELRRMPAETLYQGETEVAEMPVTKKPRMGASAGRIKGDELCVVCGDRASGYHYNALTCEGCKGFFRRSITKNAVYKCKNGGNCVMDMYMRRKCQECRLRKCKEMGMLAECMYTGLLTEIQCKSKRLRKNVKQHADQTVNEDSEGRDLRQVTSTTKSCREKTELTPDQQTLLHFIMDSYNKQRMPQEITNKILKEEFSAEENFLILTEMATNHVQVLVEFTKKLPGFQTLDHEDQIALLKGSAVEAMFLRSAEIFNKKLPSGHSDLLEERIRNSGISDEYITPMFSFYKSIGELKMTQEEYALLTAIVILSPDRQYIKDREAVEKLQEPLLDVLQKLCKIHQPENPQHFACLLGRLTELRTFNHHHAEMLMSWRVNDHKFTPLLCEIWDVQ

Test system in the first test: not listed separately
The test can be described thus: ATG_GLI_CIS: Attagene CIS-FACTORIAL HepG2 Assay for human Zinc Finger Protein GLI1 (AID 2282945). The note with it: HepG2, Attagene cis-factorial reporter mRNA, GLI element; actives raise or lower the signal. An outline of the steps:
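Bidirectional curve fits relative to DMSO, using reporter mRNA levels from RT-PCR plus capillary electrophoresis. Cells were HepG2 transiently carrying cis-regulated reporter constructs, harvested 24 h after dosing.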
In the case of `CO/C=C(/C(=O)OC)c1ccccc1Oc1cc(Oc2ccccc2C#N)ncn1`, the compound was called inactive.
For the compound `CON(C)C(=O)Nc1ccc(Cl)c(Cl)c1`, the result was inactive.
Take `CCOc1cc(Oc2ccc(C(F)(F)F)cc2Cl)ccc1[N+](=O)[O-]`: the outcome was inactive.
Same read-out and setting: the same measure for `CNC(=S)S`: “inactive”; for `Cc1ccc(-c2c(Cl)nc(C#N)n2S(=O)(=O)N(C)C)cc1`: “inactive”.
In the case of `COP(=S)(OC)Oc1nc(Cl)c(Cl)cc1Cl`, the AC50 (usually the midpoint of the concentration-response curve, whichever way the signal moves) was 64.9 µM (active).
In the case of `CC1COC(Cn2cncn2)(c2ccc(Oc3ccc(Cl)cc3)cc2Cl)O1` (centres undefined), the outcome was inactive.
With `Fc1ccc(Oc2ccnc3cc(Cl)cc(Cl)c23)cc1`, the call was inactive.
For the compound `COc1cnc(OC)n2nc(NS(=O)(=O)c3c(OCC(F)F)cccc3C(F)(F)F)nc12`, the compound was called inactive.
In the case of `CCNc1nc(Cl)nc(NCC)n1`, the result was inactive.
For `C#CCOS(=O)OC1CCCCC1Oc1ccc(C(C)(C)C)cc1` (centres undefined), the compound was called inactive.
Regarding `OC(c1ccc(Cl)cc1)(c1cncnc1)c1ccccc1Cl` (centres undefined), the call was inactive.
Take `O=C(Nc1ccccc1)Nc1ccnc(Cl)c1`: the compound was called inactive.
For `CCCCOC(=O)c1ccccc1C(=O)OCCCC`, the result was inactive.
Still for that read-out and setting: the same measure for `CCCCC(CC)COC(=O)c1ccccc1C(=O)OCC(CC)CCCC` (centres undefined): “inactive”; for `O=C(O)c1nc(Cl)ccc1Cl`: “inactive”.
Take `Cc1cc(Cl)ccc1OCC(=O)O`: the call was inactive.
For the compound `COc1nc(NC(C)C)nc(NC(C)C)n1`, the result was inactive.
As to `CC1=C(C(=O)Nc2ccccc2)SCCO1`, the outcome was inactive.
For the compound `CN(C)C(=S)SSC(=S)N(C)C`, the compound was called inactive.
`CCCCNC(=O)n1c(NC(=O)OC)nc2ccccc21`: the outcome was inactive.
On the same count and under the same terms, the same measure for `COc1nc(C)nc(NC(=O)NS(=O)(=O)c2ccccc2Cl)n1`: “inactive”; for `CCOC(=O)CC(SP(=S)(OC)OC)C(=O)OCC` (centres undefined): “inactive”.
Consider `N#Cc1cc(Br)c(O)c(Br)c1`, for which the outcome was inactive.
As for `COP(N)(=O)SC` (centres undefined), the result was inactive.
For the compound `CCNc1nc(Cl)nc(NC(C)C)n1`, the call was inactive.
As to `CCCN(CCC)c1c([N+](=O)[O-])cc(S(N)(=O)=O)cc1[N+](=O)[O-]`, the compound was called inactive.

Another test addresses Bile acid receptor (Homo sapiens) (UniProt Q96RI1). In words: ATG_IR1_CIS: Attagene CIS-FACTORIAL HepG2 Assay for human Nuclear Receptor Subfamily 1 Group H Member 4 (NR1H4), IR1 submotif (AID 2282946). The note with it: IR1 reporter transcription, actives raise or lower the signal. The gist of the method: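 Cells (human HepG2) carry transiently transfected cis-promoter reporter transcription units. Compounds are incubated 24 h, total RNA is reverse-transcribed and amplified, and labelled fragments are resolved by capillary electrophoresis. Curves use DMSO as baseline.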
As for `CCOc1cc(Oc2ccc(C(F)(F)F)cc2Cl)ccc1[N+](=O)[O-]`, the outcome was inactive.
On to `Cc1ccc(-c2c(Cl)nc(C#N)n2S(=O)(=O)N(C)C)cc1`, for which the outcome was inactive.
As for `COP(=S)(OC)Oc1nc(Cl)c(Cl)cc1Cl`, the outcome was inactive.
`CC1COC(Cn2cncn2)(c2ccc(Oc3ccc(Cl)cc3)cc2Cl)O1` (centres undefined): the compound was called inactive.
For `Fc1ccc(Oc2ccnc3cc(Cl)cc(Cl)c23)cc1`, the call was inactive.
Regarding `CCNc1nc(Cl)nc(NCC)n1`, the compound was classed as inactive.
`C#CCOS(=O)OC1CCCCC1Oc1ccc(C(C)(C)C)cc1` (centres undefined): the compound was classed as inactive.
Take `O=C(Nc1ccccc1)Nc1ccnc(Cl)c1`: the result was inactive.
In the case of `CCCCC(CC)COC(=O)c1ccccc1C(=O)OCC(CC)CCCC` (centres undefined), the result was inactive.
As for `COc1nc(NC(C)C)nc(NC(C)C)n1`, the compound was classed as inactive.
On to `CC1=C(C(=O)Nc2ccccc2)SCCO1`, for which the outcome was inactive.
For `CN(C)C(=S)SSC(=S)N(C)C`, the outcome was inactive.
With `CCCCNC(=O)n1c(NC(=O)OC)nc2ccccc21`, the call was inactive.
Regarding `N#Cc1cc(Br)c(O)c(Br)c1`, the call was inactive.
The same measure, in the same setting: the same measure for `COP(N)(=O)SC` (centres undefined): “inactive”.
As for `CCCN(CCC)c1c([N+](=O)[O-])cc(S(N)(=O)=O)cc1[N+](=O)[O-]`, the compound was classed as inactive.

Test system in another test: not listed separately
The test can be described thus: ATG_GRE_CIS: Attagene CIS-FACTORIAL HepG2 Assay for human Glucocorticoid Response Elements (GRE) (AID 2282947). The note with it: HepG2 GRE cis-reporter, Attagene multiplex mRNA; actives raise or lower the signal. An outline of the steps:
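Assay uses human hepatoma HepG2 cells transfected with cis-promoter reporter units, exposed 24 h. mRNA from reporters detected by RT-PCR plus capillary electrophoresis; DMSO serves as negative control and baseline.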
As for `CNC(=S)S`, the outcome was inactive.
Consider `Cc1cc(Cl)ccc1OCC(=O)O`, for which the result was inactive.
As to `CCNc1nc(Cl)nc(NC(C)C)n1`, the call was inactive.

Test system in a further test: not listed separately
The test can be described thus: ATG_ISRE_CIS: Attagene CIS-FACTORIAL HepG2 Assay for human Interferon Regulatory Factor 1 (IRF1) binding to an Interferon-Stimulated Response Element (ISRE) (AID 2282948). The note with it: HepG2 ISRE cis-reporter (Attagene), mRNA transcription readout; actives raise or lower the signal. The gist of the method:
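Transfected HepG2 (multiple reporter transcription units, cis elements) dosed 24 h. RNA → oligo(dT) RT → PCR → 6-FAM primer extension → HpaI → CE. DMSO = negative control/baseline.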
Take `CO/C=C(/C(=O)OC)c1ccccc1Oc1cc(Oc2ccccc2C#N)ncn1`: the compound was classed as inactive.
In the case of `CON(C)C(=O)Nc1ccc(Cl)c(Cl)c1`, the result was inactive.
With `CCOc1cc(Oc2ccc(C(F)(F)F)cc2Cl)ccc1[N+](=O)[O-]`, the result was inactive.
As to `CNC(=S)S`, the AC50 is 73.5 µM (active) and the call was inactive.
For the compound `Cc1ccc(-c2c(Cl)nc(C#N)n2S(=O)(=O)N(C)C)cc1`, the compound was classed as inactive.
On to `COP(=S)(OC)Oc1nc(Cl)c(Cl)cc1Cl`, for which the compound was classed as inactive.
Turning to `CC1COC(Cn2cncn2)(c2ccc(Oc3ccc(Cl)cc3)cc2Cl)O1` (centres undefined), the outcome was inactive.
For `Fc1ccc(Oc2ccnc3cc(Cl)cc(Cl)c23)cc1`, the call was inactive.
With `COc1cnc(OC)n2nc(NS(=O)(=O)c3c(OCC(F)F)cccc3C(F)(F)F)nc12`, the compound was classed as inactive.
With `CCNc1nc(Cl)nc(NCC)n1`, the call was inactive.
Consider `C#CCOS(=O)OC1CCCCC1Oc1ccc(C(C)(C)C)cc1` (centres undefined), for which the call was inactive.
Regarding `OC(c1ccc(Cl)cc1)(c1cncnc1)c1ccccc1Cl` (centres undefined), the compound was called inactive.
Turning to `O=C(Nc1ccccc1)Nc1ccnc(Cl)c1`, the result was inactive.
Same read-out and setting: with `CCCCOC(=O)c1ccccc1C(=O)OCCCC` the entry was “inactive”.
Take `CCCCC(CC)COC(=O)c1ccccc1C(=O)OCC(CC)CCCC` (centres undefined): the compound was classed as inactive.
`O=C(O)c1nc(Cl)ccc1Cl`: the call was inactive.
Still for that read-out and setting: with `Cc1cc(Cl)ccc1OCC(=O)O` the entry was “inactive”; with `COc1nc(NC(C)C)nc(NC(C)C)n1`, “inactive”.
As to `CC1=C(C(=O)Nc2ccccc2)SCCO1`, the outcome was inactive.
Same read-out and setting: the same measure for `CN(C)C(=S)SSC(=S)N(C)C`: “inactive”.
`CCCCNC(=O)n1c(NC(=O)OC)nc2ccccc21`: the result was inactive.
Take `COc1nc(C)nc(NC(=O)NS(=O)(=O)c2ccccc2Cl)n1`: the call was inactive.
The same measure, in the same setting: the same measure for `CCOC(=O)CC(SP(=S)(OC)OC)C(=O)OCC` (centres undefined): “inactive”; for `N#Cc1cc(Br)c(O)c(Br)c1`: “inactive”; for `COP(N)(=O)SC` (centres undefined): “inactive”.
As for `CCNc1nc(Cl)nc(NC(C)C)n1`, the result was inactive.
On the same count and under the same terms, the same measure for `CCCN(CCC)c1c([N+](=O)[O-])cc(S(N)(=O)=O)cc1[N+](=O)[O-]`: “inactive”.

For the origin of these results see PubChem BioAssay (EPA / NIEHS).
